Measurements reported in the supplement of paper PMC6555819.

test system: VDR homodimer (NR concentration 270 nM); test: PBM binding z-score (relative to random genomic background probes); higher = stronger binding; sequences stand for … in GC…GCGATTGACAGCGTAGAATGAAGG
Method in brief: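 On custom Agilent 4×180K arrays, double-stranded probes with 34-nt variable regions carried direct-repeat seeds, single-nucleotide variants, half-site ablations or random human genomic background. Ligand-free nuclear receptor dimers were applied for 1 h, and binding was read with antibodies against each partner (one per run). Binding z-scores come from regression-normalized fluorescence, with the random background probes as reference.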

| Sequence | PBM binding z-score |
| --- | --- |
| CCTCGGAGGACAGAACGTCAGAGCTGTCCGCTTT | -0.816 |
| AGAACGAGGGCACGCTGAGTTGATAGCAGAGTAG | 1.98 |
| TCATATAGGTAAACAGGGGAAAGTCCGTAAGTTA | 0.312 |
| GGAACGAGGGCAAGTTGTTAGCAGAGTTTGATGG | 1.65 |
| ATATGTAGGTTAGCTGGGGTCATTCAGACTAGGC | 5.47 |
| ACTCGGAGGAGAAAGGTCAGAGCTACGCCAGTGA | 0.437 |
| TGATTGAGGTTATAAGATCAGGGAACGTTGCAAA | 0.65 |
| CGAACCAGGTCATCCAGGACAGTGAATACATTGA | 2.75 |
| CGAACTAGGTCAGAACAGGAGAGTGAAGGATGAT | 0.129 |
| CCTCGGATGACAACAGGAGGTCAGAGCTGCCAGA | 0.749 |
| CCGACTGGGGCAAGGTTAACATAACGCACAGCCA | 0.172 |
| CTCGAAAGGTCTGTTGAGGTGAGTATACGGATAA | -0.104 |
| TAGCGTAGGTCAGATCGGGCCAGTATACGCTATA | -0.553 |
| CCTAGTTGGTCAGGGTCACACACGCTATAGGTAC | 2.69 |
| ACTAGTTGGTCATCTGAGGTCACACACAATTCGG | 4.23 |
| TCTTGTAGATCAAAGGGTAAGAAAGCCGAAGCCT | -0.525 |
| ATCGAAAGTTCGAAGGTGAGTATACCCACCCGAA | 1.07 |
| GCTATTAGTTGAAAGGGCAAGCGAATGATTCTCG | 0.401 |
| TAGACTAGGTCATTGGGCCAGTATAGTACGCATC | 1.26 |
| ATCGAAAGGTCGAGCTGAGTATAGAGAAAGGGAA | 0.148 |

| Sequence | PBM binding z-score |
| --- | --- |
| CCTACTGGGCCAAAGGTCATGGATTCCAATGCTC | 1.54 |
| CAAACTAGGTCAAGGTCAAACTCGGTTTGTGCCA | 3.81 |
| AGTCAAAGTTCGTCTAGGTAACGTAAGATATGCT | 2.49 |
| CCTTACGGGTCACGAGTTTATAGCACGACGAGCG | 4.44 |
| GCTATTAGTGGAAAGGGCAACCGAATGATTCTCG | -0.143 |
| CCAGACAGGTGAAAGGTAACTCGGTCTGGTACGC | -0.126 |
| AGAACGAGGGCACGCTGAGTTGATAGCCGAGTAG | 1.57 |
| GCTAGCAGGCCATTTGGGTCACTCGATGACGGGC | 0.416 |
| CTCGAAAGGTCGTGCTCAAGTGAGTATACCAAAC | 1.15 |
| CCTCGGAGGACATAAGGTCAGAGCTGTCCGCTTT | 1.01 |
| GCTATTAGTTGAAAGGGGAACCGAATGATTCTCG | -0.125 |
| ATCCAAAGGTCGAAGGTGAGTATACCCACCCGAA | 0.849 |
| ACTAGTTTGTCAGCTGAGGTCACACACAATTCGG | 3.53 |
| TCGAGTAGGTTAGTCGGGGCCTTCAGCCAACATA | -0.455 |
| GCGACTGGGCCATCAGCAGGTTACCATAACTTAA | -0.661 |
| ACTAGTTGGTCAGCTGAGGTCATACACAATTCGG | 4.31 |
| CAGACTGGGGCATAAGGTTACCATAAGCCAGCCC | -0.0112 |
| TCCTATAGGTAAAGGTGAAAGTCGAACGATATGA | 0.13 |
| GATACAGGGTCAGCTAGAGTCCAGAGTATGGAAA | 1.58 |
| ACACGGAGGACAAAGGTCAGAGCTACGCCAGTGA | 1.17 |
